Screens (PubChem)
Hits are enriched below; roughly 6.6% of the tested compounds scored in any of these assays.
HepG2 viability – qHTS for Inhibitors of TGF-b: Cytotox Counterscreen | HepG2 CAGA-GFP viability, ATP luminescence, 18 h | Potency, µM (titrated, usually from 46.1 µM), for inactives: at the highest dose activity change, negative = cytotoxicity, hits mostly cytotoxic | hit rate 0.76% among 410,000 | AID 588856, 2011
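CellTiter-Glo luminescence gave cytotoxicity after 18 hours at 37 degrees C. The cells were HepG2 CAGA-GFP in 1% FBS DMEM, stimulated with 500 pg/mL TGF-beta after compound addition. %Activity was normalised to no-cell wells (complete cell-killing) and DMSO (no toxicity), and curves were fitted and classified.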
HT1080-NT tox – qHTS for induction of synthetic lethality in tumor cells producing 2HG: qHTS for the HT-1080-NT fibrosarcoma cell line | hit rate 1.6% among 360,000 | HT-1080-NT fibrosarcoma viability, CellTiter-Glo ATP luminescence, 48 h | Potency, µM (top dose mostly 46.1 µM), for the others: at the top dose activity, negative = less viability, usual class: cytotoxic;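 also: NT is the 2HG producing partner of a matched IDH1 knockdown line; 0% = DMSO-treated cells and -100% = media-only wells without cells; nearly all actives have a fitted effect of over 55% in size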
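Compounds were tested in concentration-response format on HT-1080-NT cells for 48 hours at 37 degrees C. Cell viability came from CellTiter-Glo luminescence; curves were classified by r2, response magnitude and activity.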
TGFb inhibitor – qHTS for Inhibitors of TGF-b | hit rate 1.2% among 410,000 | HepG2 CAGA-GFP TGF-b/SMAD3 reporter, GFP fluorescence, 18 h; TGF-beta stimulated, 500 pg/mL final | AID 588855, 2011 | Potency, µM (titrated, usually from 46.1 µM), for the others: at the top dose activity, negative = inhibition, hits mostly inhibitors; also: % is scaled to controls: 0 for no effect and ±100 for the full control effect; nearly all actives have a fitted effect of over 65% in size
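GFP signal (ex488/em500-530) from TGF-beta-stimulated HEPG2 CAGA-GFP cells, 500 pg/mL final, 18 h at 37 degrees C in DMEM plus 1% FBS, normalized to unstimulated and DMSO-stimulated controls.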
KB-3-1 cytotox – qHTS assay for MDR1-selective chemotherapeutics: Primary screen using the parental adenocarcinoma cell KB-3-1; KB-3-1 viability, CellTiter-Glo ATP luminescence, 72 h; Potency, µM (top dose mostly 46.1 µM), usual class: cytotoxic; hit rate 1.4% among 400,000; AID 1347075, 2019; also: % is scaled to controls: 0 for no effect and ±100 for the full control effect; nearly all actives have a fitted effect of over 60% in size
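Parental KB-3-1 viability, qHTS format: 72 h compound exposure, 37 °C; CellTiter-Glo; media-only wells and DMSO plates as controls; concentration-effect fits on corrected data.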
HT1080 IDH1KD tx – qHTS for induction of synthetic lethality in tumor cells producing 2HG: qHTS for the HT-1080-IDH1KD cell line; HT-1080 IDH1 knockdown viability, ATP luminescence, 48 h; Potency, µM (series often up to 46.1 µM), for inactives: at the top dose activity, negative = toxicity, hits mostly cytotoxic; hit rate 2% among 360,000;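 also: 0% = DMSO wells and -100% = cell-free medium wells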
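Viability of IDH1-knockdown HT-1080 fibrosarcoma cells was assessed by CellTiter-Glo after 48 h at 37 °C with titrated compound; concentration-effect curves were classified by fit quality and response size.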
KB-V1 cytotox – qHTS assay for MDR1-selective chemotherapeutics: Primary screen using the drug-selected MDR subline cells KB-V1 | Potency, µM (titrated, usually from 46.1 µM), most hits filed as cytotoxic | KB-V1 MDR cells viability, CellTiter-Glo, 72 h | hit rate 3.4% among 400,000; also: % is scaled to controls: 0 for no effect and ±100 for the full control effect; nearly all actives have a fitted effect of over 60% in size
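Drug-selected KB-V1 cells, grown in DMEM lacking phenol red with 10% FBS, receive compound titrations; after three days at 37 degrees C, surviving cell ATP is quantified by CellTiter-Glo luminescence and responses normalized and curve-fitted.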
The depositor's hits bear a star. Calls follow the shape of the dose curve; as a rule, active = well fitted curve in the direction sought with a large enough effect; inconclusive = small, poorly fitted or top-dose-only effect, or another doubt; inactive = no such curve, though single readings can be large; an effect the other way counts as inactive or inconclusive. Potency is read from the fitted curve at half-maximal effect.

`CCOc1ccccc1NS(=O)(=O)c1ccc(OC)c(OC)c1` gave HepG2 viability -18%, HT1080-NT tox -9%, TGFb inhibitor 20%, KB-3-1 cytotox inactive, HT1080 IDH1KD tx 0% and KB-V1 cytotox 26µM*.
`Cc1cc(C)cc(-n2nnc(-c3nc(-c4ccccc4F)no3)c2C)c1` gave HepG2 viability 5% and TGFb inhibitor 27%.
`Cc1nn(Cc2cccc(C(=O)N3N=C(C(F)F)CC3(O)C(F)F)c2)c(C)c1[N+](=O)[O-]` (configuration not stated) gave HepG2 viability -18%, HT1080-NT tox -19%, TGFb inhibitor 0%, KB-3-1 cytotox inactive, HT1080 IDH1KD tx inconclusive and KB-V1 cytotox 8.2µM*.
For N#Cc1cccc(C(=O)C(=O)N2CCN(c3ccccc3)CC2)c1 the results were HT1080-NT tox 16%, KB-3-1 cytotox inactive, HT1080 IDH1KD tx 11% and KB-V1 cytotox inactive.
Screening O=C(c1cccc(C(=O)N2CCN(c3ccccc3F)CC2)c1)N1CCN(c2ccccc2F)CC1 returned HepG2 viability -5%, HT1080-NT tox -9%, TGFb inhibitor -22%, KB-3-1 cytotox inactive, HT1080 IDH1KD tx -21% and KB-V1 cytotox inactive.
For CCOc1ccc(NC(=O)c2c(Nc3ccccc3C)sc(C(=O)c3ccccc3)c2N)cc1 the results were HepG2 viability -41%, TGFb inhibitor inconclusive, KB-3-1 cytotox inactive and KB-V1 cytotox inactive.
`Cc1cc(N2CCN(C/C=C/c3ccccc3)CC2)n2ncnc2n1` gave HepG2 viability 2%, HT1080-NT tox 0%, TGFb inhibitor -1%, KB-3-1 cytotox inactive, HT1080 IDH1KD tx -8% and KB-V1 cytotox 9.2µM*.
Screening COc1ccc(S(=O)(=O)N2CCCCC2)cc1NC(=O)c1cccc(S(=O)(=O)N2CC(C)OC(C)C2)c1 (configuration not stated) returned HepG2 viability -7%, HT1080-NT tox -8%, TGFb inhibitor 12%, KB-3-1 cytotox inactive, HT1080 IDH1KD tx -5% and KB-V1 cytotox inactive.
`CC(C)(C)n1ncc2c(=O)n(CC(=O)NCc3ccc(F)cc3)cnc21` gave HepG2 viability 1%, HT1080-NT tox inconclusive, TGFb inhibitor 20%, KB-3-1 cytotox 9.2µM*, HT1080 IDH1KD tx 13µM* and KB-V1 cytotox 9.2µM*.
Screening Cc1onc(-c2ccccc2)c1C(=O)Nc1ccccc1N1CCOCC1 returned HepG2 viability -2%, HT1080-NT tox 0%, TGFb inhibitor inconclusive, KB-3-1 cytotox inactive, HT1080 IDH1KD tx 1% and KB-V1 cytotox 13µM*.
For Cc1ccc(S(=O)(=O)c2cccc(S(=O)(=O)N3CCOCC3)c2)cc1S(=O)(=O)N1CCOCC1 the results were HepG2 viability 2%, HT1080-NT tox -2%, TGFb inhibitor -22%, KB-3-1 cytotox inactive, HT1080 IDH1KD tx -2% and KB-V1 cytotox inactive.
For O=[N+]([O-])/C=C\c1ccc(N2CCOCC2)cc1 the results were HepG2 viability -64%, HT1080-NT tox 21µM*, TGFb inhibitor inconclusive, KB-3-1 cytotox inconclusive, HT1080 IDH1KD tx 15µM* and KB-V1 cytotox inconclusive.
Screening CCOc1ccccc1CNC(=O)C1CCN(C(=O)N2CC(C)Oc3ccc(C)cc32)CC1 (configuration not stated) returned HepG2 viability -31%, HT1080-NT tox -2%, TGFb inhibitor -29%, KB-3-1 cytotox inactive, HT1080 IDH1KD tx 0% and KB-V1 cytotox inactive.
For O=C(Cc1ccccc1)NC1CCN(Cc2ccccc2)CC1 the results were HepG2 viability -1%, HT1080-NT tox 10%, TGFb inhibitor inconclusive, KB-3-1 cytotox inactive, HT1080 IDH1KD tx 12% and KB-V1 cytotox inactive.
CC[C@H](C)C(C(=O)N1CCN(C(=O)OC(C)(C)C)CC1)n1cc(C(CC(C)C)NC(=O)OC(C)(C)C)nn1 (some centres not stated) was read as HepG2 viability -4%, HT1080-NT tox 7%, TGFb inhibitor inconclusive, KB-3-1 cytotox inactive, HT1080 IDH1KD tx 5% and KB-V1 cytotox inactive.
`CN(C)CCCN(C(=O)c1ccc(S(=O)(=O)N2CCc3ccccc32)cc1)c1nc2ccc(Cl)cc2s1` gave HepG2 viability -79%, HT1080-NT tox -15%, TGFb inhibitor inconclusive, KB-3-1 cytotox inconclusive, HT1080 IDH1KD tx inconclusive and KB-V1 cytotox inactive.
For CC(C)=CCN1CCN(Cc2nc(-c3ccc(F)cc3)cs2)CC1CCO (configuration not stated) the results were HepG2 viability -19%, HT1080-NT tox 4%, TGFb inhibitor -6%, KB-3-1 cytotox inactive, HT1080 IDH1KD tx -20% and KB-V1 cytotox inconclusive.
`CC(C)=C[C@H]1C[C@H](C)[C@H]2CC[C@H](C)c3c(O[C@@H]4OC[C@@H](O)[C@H](O)C4O)c(O)c(C)c1c32` (some centres not stated) gave HepG2 viability 22µM*, HT1080-NT tox inconclusive, TGFb inhibitor inconclusive, KB-3-1 cytotox inactive, HT1080 IDH1KD tx inconclusive and KB-V1 cytotox inactive.
Screening CSc1ccc(CCNC(=O)CCc2c(C)nc3c(c(C)nn3-c3ccccc3)c2C)cc1 returned HepG2 viability 2%, TGFb inhibitor -15%, KB-3-1 cytotox inactive and KB-V1 cytotox inactive.
CC(C)CN1C(=O)C(=O)N(CC(=O)c2ccc3c(c2)CCCC3)C1=O was read as HepG2 viability -2%, HT1080-NT tox -4%, TGFb inhibitor 4%, KB-3-1 cytotox inactive, HT1080 IDH1KD tx 0% and KB-V1 cytotox 16µM*.
`CC(C)(C)N1CC(c2nc3ccccc3n2CCOc2ccccc2)CC1=O` (configuration not stated) gave HepG2 viability 5%, HT1080-NT tox -3%, TGFb inhibitor 7%, KB-3-1 cytotox inactive, HT1080 IDH1KD tx -5% and KB-V1 cytotox inactive.
Screening CC1CN(C(=O)N2CCC(C(=O)NCCCc3ccccc3)CC2)c2cc(Cl)ccc2O1 (configuration not stated) returned HepG2 viability -21%, TGFb inhibitor 14µM*, KB-3-1 cytotox inactive and KB-V1 cytotox inactive.
Screening CCN(C(=O)c1ccco1)c1nc(CC(=O)Nc2ccc(Cl)cc2)cs1 returned HepG2 viability -9%, HT1080-NT tox -29%, TGFb inhibitor -19%, KB-3-1 cytotox inactive, HT1080 IDH1KD tx -26% and KB-V1 cytotox 16µM*.
